Source: paper PMC9574860, “Chemical Toolkit for PARK7: Potent, Selective, and High-Throughput” (Journal of Medicinal Chemistry, 2022)
The campaign covered roughly 7,900 compounds. About 400 (5.1%) showed an effect of 50% or more. What follows is part of a selection rich in strong results, with near analogues and random picks from the rest.

Biological target: Parkinson's disease protein 7 (PARK7/DJ1) (human, UniProt Q99497)
Assay: primary screen, percent inhibition; read as competition with a fluorescent probe by fluorescence polarization; higher = more effect of the substance
Conditions: 100 µM
Summary of the method: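 Fluorescence-polarization probe displacement (JYQ-107, 20 nM final, 2 h) after 2 h preincubation of PARK7 (0.2 μM final) with each fragment at 100 μM final. Read-out ex/em 480/520 nm; remaining activity derived from FP signal loss relative to reference controls.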

Sequence of Parkinson's disease protein 7 (PARK7/DJ1) (Q99497 whole entry, looked up): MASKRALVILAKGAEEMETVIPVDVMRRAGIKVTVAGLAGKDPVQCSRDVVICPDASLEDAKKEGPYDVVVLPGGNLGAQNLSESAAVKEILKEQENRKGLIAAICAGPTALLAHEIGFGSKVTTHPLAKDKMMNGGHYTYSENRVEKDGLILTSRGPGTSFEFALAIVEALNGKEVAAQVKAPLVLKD

Point of comparison: `O=C(CCl)Nc1cc2c(cc1[N+](=O)[O-])OCCCO2`, Inhibition % 3.15%. Against it:
- CN(Cc1cccs1)C(=O)CCl — higher, 36.6%
- Cc1ccccc1CN(C)C(=O)CCl — higher, 56.6%
- CN(Cc1ccccc1Br)C(=O)CCl — higher, 93.9%
- Cc1ccccc1CCNC(=O)CCl — higher, 8.29%
- Cc1ccc(CN(C)C(=O)Cn2cnc(C#N)n2)c(C)c1 — higher, 3.86%
- CN(Cc1cc(Br)cs1)C(=O)CCl — higher, 42.9%
- Cc1ccc(CN(C)C(=O)CCl)c(C)c1 — higher, 65.7%
- Cc1ccccc1CC(=O)NNC(=O)CCl — higher, 24%
- CCN(Cc1ccc(C#N)cc1F)C(=O)CCl — higher, 16.8%
- CN(Cc1cc(C#N)ccc1F)C(=O)CCl — higher, 50.3%
- CC(NC(=O)CCl)c1cccs1 (stereo not drawn) — higher, 9.37%
- C=CC(=O)N1CC(C)S(=O)(=O)C(C)C1 (stereo not drawn) — higher, 5.08%
- Cn1nccc1C12CCOCC1O2 (stereo not drawn) — higher, 9.22%
- COc1ccccc1COCC1CO1 (stereo not drawn) — higher, 4.72%
- C=CC(=O)N1CCCC(c2nn(C)cc2C(=O)O)C1 (stereo not drawn) — lower, 0.724%
- N#Cc1ncn(-c2ncc(C(F)(F)F)cc2Cl)n1 — higher, 6.83%
- C=CC(=O)NCC1CCCSC1 (stereo not drawn) — higher, 13.8%
- O=C(CCl)N(Cc1ccco1)c1ccccc1 — higher, 17.8%
- CN(Cc1ccc(Cl)s1)C(=O)CCl — higher, 30.4%
- Cc1ccc(CN(C)C(=O)CCl)o1 — higher, 40.8%
- CN(Cc1ccc(-c2ccc(Cl)cc2)o1)C(=O)CCl — higher, 79.2%
- CN(Cc1ccco1)C(=O)CCl — higher, 53%
- O=C(CCl)NC(=O)NC12CC3CC(CC(C3)C1)C2 — lower, 0.699%
- C=CC(=O)Nc1cn(C)nc1C(C)C — higher, 8.9%
- CCn1c(N)c(C(=O)CCl)c(=O)[nH]c1=O — higher, 4.93%
- C=CC(=O)N1C[C@]2(C)CC[C@@H](C2)C1(C)C — higher, 15%
- O=S(=O)(F)c1ccc(-c2cn(Cc3cc(C4CC4)no3)nn2)cc1 — higher, 3.46%
- Cl.ClCCc1nc2ccccc2[nH]1 — lower, 3.05%
- C=CC(=O)NCC1(C)CCOC2(CCC2)C1 (stereo not drawn) — higher, 13.5%
- CC1(C)OB(c2cccc(OCCN3CCCCC3)c2)OC1(C)C — lower, -0.0143%
- O=C(CCCl)NC1CCCCC1 — higher, 3.8%
- O=c1onc(-c2cccnc2)n1Cc1cc(F)cc(F)c1 — higher, 16.6%
- O=c1onc(-c2cccnc2)n1C1C=CCCC1 (stereo not drawn) — higher, 54.8%
- O=c1onc(-c2ccccn2)n1C1C=CCCC1 (stereo not drawn) — higher, 5.08%
- O=C(Nc1ccncc1)N1CCC(C2OCCO2)CC1 — higher, 9.17%
- O=C(Oc1ccccc1)N1CC(O)C1 — higher, 29%
- C=CC(=O)NC(C)c1cnn(C)c1 (stereo not drawn) — higher, 5.67%
- Cl.O=S(=O)(F)CC1CCCNC1 (stereo not drawn) — higher, 7.49%
- O=C1NC(=O)C(CS(=O)(=O)F)N1 (stereo not drawn) — higher, 69.7%
- Cl.O=S(=O)(F)CC1CNCCO1 (stereo not drawn) — higher, 11%
- CC1(C)NC(=O)N(CCS(=O)(=O)F)C1=O — lower, -4.21%
- O=C1NC(=O)C(CCS)N1 (stereo not drawn) — higher, 26.8%
- Cl.O=S(=O)(F)CCC1CCCCN1 (stereo not drawn) — lower, 1.97%
- O=C1NC(=O)C(CS)N1 (stereo not drawn) — higher, 84.8%
- O=C1NC(=O)C(CCS(=O)(=O)F)N1 (stereo not drawn) — higher, 97.6%
- O=C1NC(C2CC2)C1C1CC1 (stereo not drawn) — higher, 6.35%
- N#Cc1cnc(OCC(F)(F)F)cn1 — higher, 4.9%
- C=CC(=O)N1CCC(S(=O)(=O)C(C)C)CC1 — higher, 5.57%
- Cc1csc(C(C#N)=Cc2cnn(C)c2)n1 — higher, 11.9%
- Cc1cnc(S(=O)(=O)F)nc1 — higher, 33.7%
- Cc1cc(C)nc(S)n1 — higher, 17.2%
- Cc1cc(C)nc(S(=O)(=O)F)n1 — higher, 55.9%
- O=C(CCCCl)N1CCCCC1 — lower, 2.86%
- O=C1OCCC1N1C(=O)c2ccccc2S1(=O)=O (stereo not drawn) — higher, 6.02%
- Cc1ccc(C=CS(=O)(=O)Nc2cc(C)nn2C)cc1 — higher, 20%
- C=CC(=O)N1CCC(C)C(OC)C1 (stereo not drawn) — higher, 7.85%
- O=C(O)c1ccc(CS)c(F)c1 — higher, 82.7%
- O=C(O)c1ccc2c(=O)[nH]c(S)nc2c1 — higher, 11.3%
- O=C(O)c1cccc(CS)c1 — higher, 30.4%
- COc1cccc(C2CCCN2C(=O)CCl)c1 (stereo not drawn) — lower, 2.56%
- C=CC(=O)N(C)Cc1cnc(N(C)C)nc1 — higher, 5.02%
- CC(C#N)NS(=O)(=O)c1cccc(S(=O)(=O)F)c1 (stereo not drawn) — higher, 102%
- CCCC(C#N)NS(=O)(=O)c1cccc(S(=O)(=O)F)c1 (stereo not drawn) — higher, 96.8%
- CCCC(C#N)NS(=O)(=O)c1ccc(S(=O)(=O)F)cc1 (stereo not drawn) — higher, 33.3%
- N#CC1(NS(=O)(=O)c2ccc(S(=O)(=O)F)cc2)CCC1 — higher, 31.4%
- CCC(C#N)NS(=O)(=O)c1ccc(S(=O)(=O)F)cc1 (stereo not drawn) — higher, 31.6%
- CC(C#N)NS(=O)(=O)c1ccc(S(=O)(=O)F)cc1 (stereo not drawn) — higher, 23.5%
- O=C(CN1CCSC1=O)NC1CCN2CCCCC12 (stereo not drawn) — higher, 10.2%
- COc1ccc(C(C)(C)C)cc1NC(=O)CCl — higher, 10.8%
- O=C(Nc1ccccc1F)N1CCC(C2OCCO2)CC1 — higher, 5.67%
- C=C(C)c1nc(C#N)c(NCc2ccccc2)o1 — higher, 9.08%
- N#Cc1ccc2cc(N)ccc2n1 — higher, 101%
- Nc1cc(N)nc(S)n1 — higher, 6.46%
- N#Cc1cc(N)c2ccccc2n1 — higher, 10.9%
- Sc1ccc2ccccc2n1 — higher, 14.2%
- Nc1ccc2nc(S)ccc2c1 — higher, 67.6%
- COc1ccc2nc(C#N)ccc2c1 — higher, 3.18%
- N#Cc1ccc(Cl)cc1N1CCC(C2OCCO2)CC1 — lower, 2.51%
- C=CC(=O)NC1CCCCNC1=O (stereo not drawn) — higher, 3.54%
- COc1ccc(S(N)(=O)=O)cc1NC(=O)CCl — lower, 2.41%
- C=CC(=O)NC(NC(=O)C=C)c1ccccc1F — higher, 14.4%
- CN(C)c1nccc(CNCc2ccc(B(O)O)cc2)n1 — lower, -0.514%
- C=CC(=O)NCC1CCCOC1c1ccc(C)cc1 (stereo not drawn) — higher, 9.55%
